TIM10 inh – growth inhibitors of isogenic TIM10 control yeast, primary screen, counter-screen for tim10-1 yeast inhibitor project, luminescence, uHTS. inhibition, % at 10 µM. S. cerevisiae TIM10 strain growth, BacTiter-Glo luminescence, 24 h. AID 463195, 2010. hit rate 1.4% among 330,000;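 active means inhibition of 40% or more at the single tested concentration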;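 further: wild-type TIM10 isogenic control strain grown at permissive 25 °C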
PfHsp90 yeast 2 – growth inhibition of PfHsp90-expressing yeast, primary screen, antimalarial PfHsp90 inhibitor project, S. cerevisiae, BacTiter-Glo luminescence, single point, set 2; inhibition, % at 9.4 µM; BacTiter-Glo ATP, 48 h; yeast lacking PDR1 and PDR3 efflux regulators; hit rate 0.32% among 310,000;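 active means every replicate shows inhibition above about 80%, whatever the replicate mean, limit read from the data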;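 further: 0% = DMSO neutral controls and 100% = 20 µM radicicol positive controls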
tim23-1 inh – growth inhibitors of tim23-1 mutant yeast, primary screen, luminescence, uHTS; S. cerevisiae tim23-1 growth, BacTiter-Glo luminescence, 24 h; inhibition, % at 20 µM; hit rate 1.3% among 330,000;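 active means growth inhibition of the mutant yeast at or above 50%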;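 further: temperature-sensitive mutant grown at 25 °C; plate controls were DMSO-treated mutant yeast for no effect and medium wells lacking yeast for full effect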
tim10-1 inh – growth inhibitors of tim10-1 mutant yeast, primary screen, luminescence, uHTS | S. cerevisiae tim10-1 ts strain growth, BacTiter-Glo, 24 h | inhibition, % at 20 µM | hit rate 2.2% among 330,000;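 active means inhibition of at least 40%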;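 further: mutant grown at 25 °C; 0% = DMSO wells with yeast and 100% = wells holding no yeast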
NALP3 yeast inh – NALP3 inflammasome inhibitors in reconstituted yeast, primary screen, luminescence, uHTS; Yeast reconstituted NLRP3/ASC/caspase-1, beta-gal luminescence, 24 h; inhibition, % at 10 µM; hit rate 0.39% among 330,000;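 active means inhibition of 50% or more; inactive means inhibition below 50%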;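 further: plate controls were induced DMSO wells for no effect and uninduced yeast grown without galactose for full effect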
tim10-1 conf – growth inhibitors of tim10-1 mutant yeast, confirmation, single concentration, luminescence, S. cerevisiae | hit rate 56% among 7,400 | S. cerevisiae tim10-1 ts strain growth, BacTiter-Glo, 24 h | inhibition, % at 20 µM | shares compounds with tim10-1 inh;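 active means inhibition of yeast growth at or above a set limit in either of two repeat tests at 20 µM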;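 further: tim10-1 mutant grown at permissive 25 °C to find synthetic lethal compounds; 0% = DMSO yeast wells and 100% = medium wells without yeast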
tim10 confirm – growth inhibitors of wild-type TIM10 yeast, confirmation, counter-screen for tim10-1 synthetic lethality project, single concentration, luminescence, S. cerevisiae. shares compounds with TIM10 inh. S. cerevisiae tim10 strain growth, BacTiter-Glo luminescence, 24 h. inhibition, % at 10 µM. hit rate 63% among 4,600;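 active means inhibition of yeast growth at or above a set limit in either of two replicates at 10 µM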;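 further: this counterscreen used the strain with wild-type TIM10; 0% = yeast with DMSO and 100% = medium wells lacking yeast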
Numbers without * were called inactive; ? = inconclusive; . = no result shown. Rows were chosen to be rich in hits. Some 3.7% of all compounds tested hit in one or more screens of this group.

SMILES	TIM10 inh	PfHsp90 yeast 2	tim23-1 inh	tim10-1 inh	NALP3 yeast inh	tim10-1 conf	tim10 confirm
COC(=O)CCC(=O)c1oc2ccc(Br)cc2c1N	44*	.	45	41*	12	34*	31*
CCc1cccc(N=c2c([N+](=O)[O-])nn(-c3ccc4c(c3)OCCO4)n2O)c1	57*	-37	47	48*	-23	31*	42*
O=c1ccc2cc(S(=O)(=O)N3CCN(c4cc(Cl)ccc4Cl)CC3)ccc2o1	42*	.	25	42*	5	24	39*
COC(=O)c1c(N2C(=O)CC(Sc3ccccc3C(=O)O)C2=O)sc2c1CCCC2 (stereo unspecified)	46*	-1	26	46*	1	47*	17
Cc1cccc(Cc2cnc(NC(=O)c3ccc(C)o3)s2)c1	45*	-14	48	55*	24	40*	48*
COC1=C(c2ccccc2)C(=O)c2ccccc2C1=O	89*	?	37	80*	-21	72*	90*
CCCOc1ccc2c3c(c(=O)oc2c1OCCC)CCCC3	-7	21	31	16	30	.	.
CN1CCC(NC(=O)NC2CCCCC2)CC1	4	-9	0	5	-10	.	.
Cc1ccc(-c2cc([C@H]3[C@@H]4C=CCC[C@@]4(C)C(=O)N3Cc3ccccc3)ccc2F)cc1	13	-1	13	24	-1	.	.
CC1(C)C[C@H](O)[C@]2(CO)CC[C@]3(C)C(=CCC4[C@@]5(C)CC[C@H](O)C(C)(C)C5CC[C@]43C)[C@@H]2C1 (stereo partly specified)	-6	35	-1	-19	41	.	.
COc1ccc(Cn2c(C3CCCCC3)nc3c(c(=O)c4ccccc4n3C)c2=O)cc1	4	.	10	-7	1	.	.
O=C(NC1CCCC1)c1cc(COc2ccc3ncccc3c2)on1	-7	-10	-1	-13	13	.	.
O=C1OCC(CO)(CO)N=C1NNc1ccc(Cl)c(Cl)c1	42*	101*	8	49*	38	-4	41*
Cc1cc(NCCC(C)C)n2nc(C)c(-c3ccccc3)c2n1	14	-1	28	45*	-12	26	.
COc1ccccc1N(C(=O)c1snc(C(N)=O)c1N)C(C(=O)NC1CCCCC1)c1cccc(OC)c1OC (stereo unspecified)	-11	15	12	18	29	.	.
CCCC(O)(c1ccc(OC)cc1)C(CN1CCOCC1)c1ccc(Cl)cc1 (stereo unspecified)	-1	3	19	24	12	.	.
COCCNC(=O)c1cccc(OC2CCN(Cc3ccc(F)cc3OC)CC2)c1	-2	10	-1	-7	11	.	.
CC1(C)C(=O)C2(CCCCC2)C(=O)OC1c1ccc(O)cc1 (stereo unspecified)	44*	19	49	46*	31	38*	42*
Cc1ccccc1C(=O)c1cccn1CC(=O)N1CCCCCC1	-6	-10	9	10	3	.	.
COc1ccc(-c2nncnn2)cc1	89*	.	42	84*	-3	79*	21
Cc1cccc(-c2nn(-c3ccccc3)cc2C(=O)N2CCN(C3CCS(=O)(=O)C3)CC2)c1 (stereo unspecified)	17	1	18	15	-2	.	.
CCOC(=O)c1ccc(NS(=O)(=O)c2ccc(SC)cc2)cc1	40*	-22	43	41*	25	38*	11
Cc1ccsc1C1Nc2ccccc2-c2nc3ccccc3n21 (stereo unspecified)	54*	5	50	51*	20	39*	-16
CCCc1sc(N)nc1-c1ccc(C)cc1	26	-5	4	19	1	.	.
CC1CCC2C(C1)c1sc(=O)[nH]c1SC2(C)C (stereo unspecified)	41*	-187	24	51*	-23	41*	41*
SMILES	TIM10 inh	PfHsp90 yeast 2	tim23-1 inh	tim10-1 inh	NALP3 yeast inh	tim10-1 conf	tim10 confirm
CC(C)c1nc2oc3c(NCC4CCCO4)ncnc3c2c2c1CCC2 (stereo unspecified)	45*	.	31	46*	-6	27	13
COc1ccc(CC(=O)Nc2nc(-c3ccccc3)c(C(C)=O)s2)cc1OC	12	-11	18	48*	4	27	.
COc1ccccc1N1CCN(CC(=O)Nc2sccc2C#N)CC1	14	10	5	16	17	.	.
O=C(CCCN1C(=O)/C(=C/c2ccccc2Cl)SC1=S)NCCCN1CCOCC1	44*	1	38	44*	1	41*	46*
Cc1cccc(CCNC(=O)C2CCCN(c3cnccn3)C2)c1 (stereo unspecified)	-6	-4	-1	19	10	.	.
COc1cc(C2=NOC(C(=O)N3CCN(c4ccc(F)cc4)CC3)C2)cc(OC)c1OC (stereo unspecified)	46*	19	41	41*	12	40*	40*
CC1CCN(c2nc3nonc3nc2Nc2ccc(F)cc2)CC1	45*	-22	35	41*	4	44*	26
COc1ccc(N2C(=O)CC(Sc3ncn[nH]3)C2=O)c(OC)c1 (stereo unspecified)	24	7	5	10	15	.	.
CC(=O)OCCCNc1cc(Sc2nc3ccccc3s2)c2nonc2c1[N+](=O)[O-]	85*	-8	44	91*	26	91*	1
Cc1cccc(-c2ccc3c(c2)C2CC3CCN2)c1 (stereo unspecified)	.	27	.	.	.	.	.
CC(=O)N1CCC(=NNc2ccnc3cc(Cl)ccc23)CC1	6	-7	-8	7	11	.	.
CCOC(=O)c1sc(NC(=O)CCN2CCCCCC2)c(C(=O)OCC)c1C	44*	-2	10	61*	-5	51*	43*
O=[N+]([O-])c1ccc(S(=O)(=O)c2cccc(C(F)(F)F)c2)nc1	75*	81*	46	75*	-12	74*	66*
CC(C)NC(=O)CN1C(=O)CSc2ccc(S(=O)(=O)N3CCCC3)cc21	2	2	-17	-17	8	.	.
CC(C)=CCC[C@](C)(O[C@@H]1O[C@H](CO[C@@H]2OC[C@H](O[C@@H]3OC[C@@H](O)[C@H](O)[C@H]3O)[C@H](O)[C@H]2O)[C@@H](O)[C@H](O)[C@H]1O)C1CC[C@]2(C)C1[C@H](O)CC1[C@@]3(C)CC[C@H](O)C(C)(C)C3[C@@H](O)C[C@]12C (stereo partly specified)	3	-8	14	12	15	.	.
O=C(Nc1cccc([N+](=O)[O-])c1)NC1CCCCCCC1	44*	22	44	43*	16	36*	42*

Source: PubChem BioAssay (several laboratories)
